From the supplement of paper PMC7530171
Counter-ions that a name gives are not always drawn. ± gives the standard deviation.

System: THP-1
Experiment: THP-1 cell loss relative to DMSO control; higher = more host cell loss (toxicity); extreme values may be limits of the assay
Conditions: 10 µM; 4 days; infection: M. tuberculosis H37Rv
Description: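 OICR kinase inhibitor library screened in duplicate at 10 uM against M. tuberculosis-infected THP-1 macrophages, 4 days at 37 C. THP-1 cell loss (cytotoxicity or loss of adherence) was quantified from Hoechst-stained nuclei counts by high-content imaging and normalised to the 1% DMSO control; 100 = complete loss of host cells.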

Structure (SMILES) | THP-1 cell loss [%]
Cc1cnc(Nc2ccc(OCCN3CCCC3)cc2)nc1Nc1cccc(S(=O)(=O)NC(C)(C)C)c1 | 100
Oc1cccc(-c2nc(N3CCOCC3)c3oc4ncccc4c3n2)c1 | 24.3 ± 3.9
CN(C)C[C@@H]1CCn2cc(c3ccccc32)C2=C(C(=O)NC2=O)c2cn(c3ccccc23)CCO1 | 100
Nc1cccc(-c2cc3c(Oc4cccc(O)c4)ncnc3[nH]2)c1 | 25.7 ± 7.3
CSc1cccc(Nc2ncc3cc(-c4c(Cl)cccc4Cl)c(=O)n(C)c3n2)c1 | 100
CC(C)(C)c1cnc(CSc2cnc(NC(=O)C3CCNCC3)s2)o1 | 100
COc1cc(F)c(F)c(Nc2ccc(I)cc2F)c1NS(=O)(=O)C1(C[C@H](O)CO)CC1 | 84.9 ± 1
CN(C)c1cc2c(Nc3ccc4c(cnn4Cc4ccccc4)c3)ncnc2cn1 | 62.6 ± 18
Nc1ncnc2c1c(I)cn2[C@@H]1O[C@H](CO)[C@@H](O)[C@H]1O [5-Iodotubercidin] | 100
C[C@@H]1CN(CC(=O)Nc2ccc3c(c2)Cc2cccc(-c4cc(=O)cc(N5CCOCC5)o4)c2S3)C[C@H](C)O1 | 100
Nc1ncnc(Nc2ccc(OCc3ccccc3)c(Cl)c2)c1/C=N/OCCN1CCOCC1 | 38.7 ± 4.5
Nc1nc(OCC2CCCCC2)c2[nH]cnc2n1 | 3.9 ± 5.5
CC[C@H](CO)Nc1nc(NCc2ccccc2)c2ncn(C(C)C)c2n1 [Roscovitine] | 53.5 ± 2.5
N#C/C(=C\c1ccc(O)c(O)c1)C(=O)Nc1ccccc1 | 9.72 ± 2.5
CC(C)c1cnn2c(NCc3ccccc3)cc(NCCCCCCN)nc12 [BS-181 hydrochloride] | 90.8 ± 13
CCN(CC)CCNC(=O)c1ccc2nc(-c3ccccc3)c(-c3ccc(CN4CCC(n5c(=O)[nH]c6ccccc65)CC4)cc3)nc2c1 [Merck-22-6] | 100
c1cc(-c2cnn3cc(-c4ccc(OCCN5CCCCC5)cc4)cnc23)ccn1 [Dorsomorphin dihydrochloride] | 100
CS(=O)(=O)CCNCc1ccc(-c2ccc3ncnc(Nc4ccc(OCc5cccc(F)c5)c(Cl)c4)c3c2)o1 [Lapatinib ditosylate] | 100

Structure (SMILES) | THP-1 cell loss [%]
O=C(NCCCNc1nc(Nc2cccc(NC(=O)N3CCCC3)c2)ncc1I)c1cccs1 | 100
CN(C)Cc1cccc(N=C(c2ccccc2)c2c(O)[nH]c3cc(C(=O)N(C)C)ccc23)c1 | 23.9 ± 0.5
Cc1ccc(NC(=O)c2cccc(C(C)(C)C#N)c2)cc1Nc1ccc2ncn(C)c(=O)c2c1 | 100
CN(c1ncccc1CNc1nc(Nc2ccc3c(c2)CC(=O)N3)ncc1C(F)(F)F)S(C)(=O)=O | 100
COc1cc(Oc2ccnc3cc(OC)c(OC)cc23)ccc1NC(=O)NC(C)c1nccs1 (racemic) | 10.7 ± 4.6
CC(=O)Nc1ccc([C@H](C)C(=O)Nc2ncc(C(C)C)s2)cc1 | 100
NC(=O)c1ccc(-c2nc(-c3ccccn3)c(-c3ccc4c(c3)OCO4)[nH]2)cc1 | 0.126 ± 0.18
O=[N+]([O-])c1ccc(-c2nc(-c3ccc(F)cc3)c(-c3ccncc3)[nH]2)cc1 | 17 ± 3.5
O=C(Nc1ccc(-c2cn[nH]c2)cc1)C1COc2ccccc2O1 (stereo not given) [Rho Kinase Inhibitor V] | 6.82 ± 9.6
COc1cc(OC)c(/C=C/S(=O)(=O)Cc2ccc(OC)c(NCC(=O)O)c2)c(OC)c1 | 44.7 ± 2.4
Cc1cc(Nc2cc(C)c(C#N)c(NC(C)CCCC(C)(C)O)n2)n[nH]1 (stereo not given) [TC-A 2317 hydrochloride] | 19.1 ± 1
C=CC[C@@H]1/C=C(\C)C[C@H](C)C[C@H](OC)[C@H]2O[C@@](O)(C(=O)C(=O)N3CCCC[C@H]3C(=O)O[C@H](/C(C)=C/[C@@H]3CC[C@@H](O)[C@H](OC)C3)[C@H](C)[C@@H](O)CC1=O)[C@H](C)C[C@@H]2OC | 0
CN(C)CCCn1cc(C2=C(c3c[nH]c4ccccc34)C(=O)NC2=O)c2ccccc21 [Bisindolylmaleimide I hydrochloride] | 100
O=C(O)c1ccc2c(c1)nc(Nc1cccc(Cl)c1)c1ccncc12 | 66.8 ± 1.6
CC(C)CC(=O)Nc1n[nH]c2c1CN(C(=O)C1CCN(C)CC1)C2(C)C | 100
COc1cc2ncnc(Nc3cccc(Cl)c3)c2cc1OC [Tyrphostin AG 1478 mesylate] | 41.5 ± 9.7
NC(=O)Nc1sc(-c2ccc(F)cc2)cc1C(N)=O | 76.1 ± 3
